ClpP mod – qHTS Assay for Activators of ClpP. actives 1.9% (n = 340,000). Potency, µM (titrated, usually from 57.5 µM), for the others: at the highest dose activity change, negative = active. ATP-dependent Clp protease proteolytic subunit (Bacillus subtilis (strain 168)), P80244. AID 651965, 2013. purified B. subtilis ClpP, FRET peptide cleavage, 20 min; active = well fitted falling curve with a large enough effect; inconclusive = small, poorly fitted or top-dose-only effect; inactive = no such curve, though single readings can be large or run the other way; note: the source files actives as falling curves though it sought activators and does not explain the sign; nearly all actives have a fitted effect of over 65% in size
Target sequence (P80244 whole entry, looked up): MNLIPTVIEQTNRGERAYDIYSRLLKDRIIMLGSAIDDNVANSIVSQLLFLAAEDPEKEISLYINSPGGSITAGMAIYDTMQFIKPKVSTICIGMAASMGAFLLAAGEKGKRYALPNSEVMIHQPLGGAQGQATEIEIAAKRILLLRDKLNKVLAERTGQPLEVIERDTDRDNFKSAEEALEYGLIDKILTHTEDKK
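Buffer: 100 mM Tris/HCl pH8, 100 mM KCl, 0.05% low protease BSA, 2.5% glycerol, 0.01% Tween-20. ClpP 10 microg/mL final; 20 min RT; delta FRET normalized to ADEP and DMSO controls.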
GALK inh – inhibitors of human galactokinase | P51570 | Potency, µM (series often up to 57.5 µM), inactives show at the highest dose activity change, negative = inhibition, most hits filed as inhibitors | Purified GALK, Kinase-Glo residual ATP luminescence | actives 0.007% (n = 270,000) | AID 1868; note: % is set by controls: 0 for no effect and ±100 for the full control effect
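Kinase-Glo Plus luminescence measured ATP left after a 1 h room-temperature reaction. The reaction used 5 nM GALK, 100 uM galactose and 35 uM ATP at pH 8.0 (20 mM HEPES, 5 mM MgCl2, 60 mM NaCl, 1 mM DTT, 0.01% BSA).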
Eya2 phos inh – Eya2 (human) phosphatase inhibition. AID 488837. O00167. Potency, µM (titrated, usually from 76.9 µM), without a hit: at the highest dose activity, negative = inhibition, usual class: inhibitors. recombinant Eya2, OMFP fluorescence dephosphorylation (OMFP is methylfluorescein phosphate). actives 0.006% (n = 330,000); note: % is set by controls: 0 for no effect and ±100 for the full control effect
Target sequence (O00167 whole entry, looked up): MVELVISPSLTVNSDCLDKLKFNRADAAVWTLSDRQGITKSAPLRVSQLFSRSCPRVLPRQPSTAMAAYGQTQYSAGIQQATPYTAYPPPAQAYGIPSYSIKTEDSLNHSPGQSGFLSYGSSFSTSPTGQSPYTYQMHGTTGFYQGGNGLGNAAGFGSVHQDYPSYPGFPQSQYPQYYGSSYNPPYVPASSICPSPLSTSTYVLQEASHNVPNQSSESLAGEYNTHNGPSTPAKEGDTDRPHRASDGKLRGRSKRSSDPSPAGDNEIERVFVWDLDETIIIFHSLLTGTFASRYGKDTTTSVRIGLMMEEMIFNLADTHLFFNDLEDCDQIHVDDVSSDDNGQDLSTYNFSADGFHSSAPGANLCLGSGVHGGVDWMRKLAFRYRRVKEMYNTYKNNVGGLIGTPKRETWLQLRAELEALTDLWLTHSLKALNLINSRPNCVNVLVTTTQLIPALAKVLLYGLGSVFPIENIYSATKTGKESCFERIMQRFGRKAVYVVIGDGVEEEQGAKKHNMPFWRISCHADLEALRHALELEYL
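Eya2 (0.2 uM) preincubated 10 min at ambient with compound, then OMFP substrate added at 50 uM; 10 min reaction in 50 mM HEPES pH 7.5, 50 mM NaCl, 5 uM MgCl2, 0.05% BSA, 1 mM DTT. Fluorescence read at Ex 485/Em 525 nm.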
USP2a block – inhibitors of human ubiquitin-specific protease USP2a | O75604 | USP2 core, Ub-CHOP2 coupled fluorogenic reporter, 485/531 | Potency, µM (highest dose often 38.3 µM), inactives show at the highest dose activity change, negative = inhibition, actives largely listed as inhibitors | actives 0.01% (n = 330,000) | AID 463254;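 note: plate controls were DMSO wells for no effect and full inhibition by NEM control for full effect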
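Deubiquitinase activity read as fluorescence (485/531 nm) after Ub-CHOP2 cleavage activates the enterokinase reporter on its substrate; USP2 core 10nM, Ub-CHOP2 and substrate 25nM each, 30min compound preincubation then 60min RT; data normalized to NEM, curves fitted.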
The depositor's hits bear a star; u = inconclusive; x = no result given; [ ] = remark or other dose. This is one part of a sample in which hits are shown more often than they occur. Unless noted, calls come from the whole dose curve; as a rule, active = well fitted inhibition curve with a large enough effect; inconclusive = small, poorly fitted or top-dose-only effect, or effect the other way; inactive = flat fitted curve, though single readings scatter. Potency is the fitted concentration of half-maximal effect.

SMILES	ClpP mod	GALK inh	Eya2 phos inh	USP2a block
CC(C)CC(NC(=O)C1CCC(C)CC1)C(=O)N1CCN(c2ccccn2)CC1 (stereo not given)	4.0%	1.0%	-3.0%	-0.6%
COc1ccc(NCC(=O)Nc2c(C)cccc2C)cc1S(=O)(=O)N1CCOCC1	-0.9%	x	x	x
Cc1ccc(-c2[nH]c(-c3ccc(C(=O)O)cc3)nc2-c2ccccc2)cc1	-3.1%	-0.2%	-15.2%	2.3%
CSCC[C@@H](CO)NC(=O)c1ccc2nc(C3CCCCC3)oc2c1	0.7%	-2.6%	11.2%	-2.2%
O=C(/C=C/c1ccco1)NCC(=O)N/N=C/c1ccc(Cl)cc1	-2.9%	-0.4%	5.4%	10.8%
COc1ccc(-c2csc(N(CCCN(C)C)C(=O)c3ccccc3F)n2)cc1	1.6%	-1.3%	3.2%	2.7%
COc1ccc(CCNC(=O)C2CCN(S(=O)(=O)c3ccc(-n4cnnn4)cc3)CC2)cc1OC	-0.3%	2.2%	-5.6%	1.8%
COc1ccc(N2C(=S)NC(C)(C)CC2(C)c2ccc(OC(C)=O)cc2OC(C)=O)cc1 (stereo not given)	x	-0.1%	9.4%	0.1%
COc1ccc(C2c3c(n(C)c4ccccc34)C(=O)N2CC(=O)Nc2cccc(Cl)c2)cc1 (stereo not given)	15.8µM*	x	x	x
Cc1ccc(/C=C/C(=O)O)cc1S(=O)(=O)NCCCO	-1.7%	-0.4%	18.4%	1.7%
Cc1ccc2c(c1)[nH]c1c(=O)n(Cc3ccccn3)cnc12	31.6µM*	5.4%	8.8%	5.4%
CNC(=S)N1CCN(c2c(F)cc3c(=O)c(C(=O)O)cn(C4CC4)c3c2OC)CC1C (stereo not given)	28.2µM*	2.2%	10.0%	2.8%
O=c1[nH]c2ccccc2nc1-c1cccs1	14.1µM*	-2.0%	4.6%	2.1%
O=C(NCc1ccccc1)c1ccc(CN(c2ccccn2)S(=O)(=O)c2ccccc2)cc1	20µM*	1.0%	1.5%	0.5%
O=C(O)c1cc(S(=O)(=O)O)ccc1O	20µM*	-3.7%	-1.4%	-0.7%
CCCCc1[nH]c(=O)c(C#N)c2c1CSC(C)(C)C2	u	3.8%	31.5%	3.0%
COCCn1c(=NC(=O)c2cc(-c3cccs3)nc3ccccc23)sc2cc(S(N)(=O)=O)ccc21	0.9%	-2.4%	1.2%	4.5%
CCN(CC(=O)NCc1cccs1)C(=O)c1cccc(S(=O)(=O)Nc2ccccc2Cl)c1	35.5µM*	x	16.0%	0.2%
COc1cc(Nc2nc(SCc3ccccc3Cl)nc3ccccc23)cc(OC)c1	28.2µM*	x	x	x
COC(=O)C1=C(C(=O)OC)[C@]2([C@H]3C/C=C\CN[C@@H](Cc4ccccc4)C(=O)N3Cc3ccccc3)C=C[C@H]1O2	0.4%	x	x	x
COc1ccc(CCNC(=O)COc2ccc(-c3ccc(C#N)cc3)cc2)cc1	u	0.0%	-0.8%	4.5%
Cc1cccc(NC(=O)c2sc3cccc(Cl)c3c2Cl)c1	-14.6%	x	x	x
CCc1ccc(-c2cc(C(=O)NCc3ccccn3)c3ccccc3n2)cc1	14.1µM*	-1.4%	-9.4%	-0.3%
Nc1ccc2nc(-c3ccc(N)c(Cl)c3)[nH]c2c1	3.55µM*	3.4%	-1.2%	u
N#CC(C#SN)=C1CCCCC1	-0.8%	1.4%	-15.9%	-3.1%
SMILES	ClpP mod	GALK inh	Eya2 phos inh	USP2a block
O=C(Cc1ccccc1)N(Cc1cccnc1)c1nc2ccc(Cl)cc2s1	-3.0%	x	x	x
O=[N+]([O-])c1ccc2cc[nH]c2c1	17.8µM*	x	x	x
CN1CCN(CC(=O)Nc2nnc(-c3cccs3)s2)CC1	22.4µM*	0.2%	3.2%	1.4%
Cc1c(C(=O)NCc2ccccc2Cl)sc2nc[nH]c(=O)c12	39.8µM*	x	x	x
CCOc1cc(C(=O)Nc2ccc(-c3cn4cccnc4n3)cc2)cc(OCC)c1OCC	15.8µM*	x	x	x
O=C1NCCCC1C(=O)N/N=C/c1cccc([N+](=O)[O-])c1 (stereo not given)	x	6.7%	7.7%	3.0%
CCOCCOC(=O)C1=C(C)N(C)C(=O)NC1c1cc(Cl)c(O)c(OC)c1 (stereo not given)	-4.0%	-1.1%	16.2%	-2.3%
CC1(C)C(=O)OC(c2c(F)c(F)c(F)c(F)c2F)C2(CCCCC2)C1=O (stereo not given)	28.2µM*	0.5%	3.9%	1.1%
COc1ccc(NC(=O)C2Cc3c(-c4ccccc4)ccnc3O2)cc1OC (stereo not given)	-3.2%	x	x	x
CCCc1cc(=O)n2[nH]c(NCc3c(Cl)cccc3Cl)nc2n1	-6.0%	0.3%	18.5%	0.2%
CCn1c(/C=N/n2cnnc2)nc2ccccc21	28.2µM*	2.2%	17.3%	-1.5%
COC(=O)c1cc(Cl)c(NC(=O)/C=C/c2ccc(OC)c(OC)c2)cc1OC	28.2µM*	0.5%	-10.3%	0.9%
CC(C)C1N=C2c3ccccc3N=C(SCC(=O)NCCc3ccc(S(N)(=O)=O)cc3)N2C1=O (stereo not given)	31.6µM*	0.3%	16.6%	-0.9%
CCOC(=O)CCc1c(C)c2ccc(OCC)c(C)c2oc1=O	31.6µM*	0.6%	-1.9%	-0.6%
COC(=O)[C@]1(Cc2ccccc2)N[C@H](CN(C)C(=O)NC(C)C)[C@@H]2C(=O)N(C)C(=O)[C@@H]21	0.3%	x	1.9%	-0.3%
O=C(c1cc(-c2cccc(Cl)c2)on1)N1CCc2ccccc2C1	x	-1.2%	-17.1%	-2.8%
CC(c1nc2ccccc2[nH]1)n1c(=O)c(-c2cccs2)nc2ccccc21 (stereo not given)	22.4µM*	x	x	x
NNC(=O)CSc1cccc2cccnc12	u	x	-9.1%	-5.6%
CC(=O)Nc1ncc(Cc2cccc(Cl)c2)s1	x	-3.4%	-3.0%	1.1%
COc1cc(Nc2nc(SCC(=O)c3ccc(Cl)c(Cl)c3)nc3ccccc23)cc(OC)c1	-17.9%	x	x	x
CCC(=O)NC(=S)Nc1ccccc1C(F)(F)F	31.6µM*	x	x	x
CC(C)COc1ccc(-c2nnc(-c3ccncc3)o2)cc1	31.6µM*	-2.1%	12.8%	2.8%
CC(=O)COc1ccc2c(C)c(-c3ccccc3)c(=O)oc2c1	x	0.8%	6.4%	13.0%
COc1ccc(OC)c(NC(=O)c2ccc3c(c2)c(C)c(C)n3Cc2ccc(F)cc2)c1	22.4µM*	x	x	x
CN(Cc1ccccc1)C(=O)CCSc1nc(-c2ccc3c(c2)OCO3)cc(C(F)(F)F)n1	17.8µM*	-4.6%	-17.2%	-0.7%
Cc1cc2oc(=O)c(CC(=O)O)c(C)c2c2occ(-c3ccccc3)c12	31.6µM*	x	x	x

Screening results as filed in PubChem.
